# Measurements published in PubChem BioAssay (NCATS).
# Results filed as inconclusive are left out. Where a call stands in place of a potency, no number is given. The source made the active and inactive calls. Unless noted, calls come from the whole dose curve; as a rule, active = well fitted curve in the direction sought with a large enough effect; inconclusive = small, poorly fitted or top-dose-only effect, or another doubt; inactive = no such curve, though single readings can be large; an effect the other way counts as inactive or inconclusive.
# Tests used:
# [1] = P-glycoprotein substrates identified in KB-8-5-11 adenocarcinoma cell line, qHTS therapeutic library screen (AID 1346987); settings: KB-8-5-11 (P-gp overexpressing) viability, CellTiter-Glo, 72 h; series mostly up to 44.5 µM; note: nearly all actives have a fitted effect of over 65% in size; note: potency is the fitted concentration of half-maximal effect
# Procedure, shortened: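 Luminescence from CellTiter-Glo, read 5 min after addition, quantified survival of KB-8-5-11 (P-gp-overexpressing) cells exposed to compounds for 72 h. AC50 was derived from concentration-response curves.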
# [2] = P-glycoprotein substrates identified in KB-3-1 adenocarcinoma cell line, qHTS therapeutic library screen (AID 1346986); settings: KB-3-1 parental cells viability, CellTiter-Glo, 72 h; series mostly up to 44.5 µM; note: nearly all actives have a fitted effect of over 60% in size;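 note: potency is the fitted concentration of half-maximal effect; potency is for cytotoxicity meaning loss of cell viability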
# Procedure, shortened: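 72 h cell-killing screen, 500 cells/well, CellTiter-Glo luminescence. Paired lines KB-3-1/KB-8-5-11; P-gp dependence checked by tariquidar co-treatment and HEK-293 MDR-19 versus empty-vector cells.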
# [3] = NS1 protein of Zika virus - qHTS assay to identify small molecule inhibitors in human HEK 293 cells (AID 1347053); settings: HEK293 ZIKV MR766 infection, NS1 TR-FRET, 24 h; series mostly up to 46.1 µM; note: nearly all actives have a fitted effect of over 55% in size
# Procedure, shortened: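 In this cell-based screen, HEK 293 cultures received compound for one hour before Zika MR766 at MOI = 0.5. NS1 was quantified 24 hours later by TR-FRET, normalized to virus-free wells and infected wells.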
# [4] = biological target: Tyrosine-protein phosphatase non-receptor type substrate 1 (Homo sapiens) + Leukocyte surface antigen CD47 (Homo sapiens) (UniProt P78324+Q08722); test: CD47-SIRPalpha protein protein interaction - LANCE assay qHTS validation (AID 1347057; active = well fitted curve in the direction sought with a large enough effect in the signal ratio, with a control signal flat, not every such curve was filed as active; the % refers to the signal ratio); settings: Recombinant CD47-His / biotin-SIRPalpha, TR-FRET ratio; series mostly up to 38.3 µM
# Procedure, shortened: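 Inhibition of soluble CD47/SIRPalpha ectodomain association by titrated compounds, measured as 665/615 nm time-resolved FRET ratio after sequential 30 min room-temperature incubations.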
# [5] = biological target: Atrial natriuretic peptide receptor 1 (Homo sapiens) (UniProt P16066); test: Natriuretic polypeptide receptor (hNpr1) antagonism - Pilot screen (AID 1347049; calls by dose curve;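 note: HEK293 cells with hNpr1 and GloSensor cGMP luciferase stimulated by 0.1 nM hNppA; agonist-evoked cGMP luminescence read 20 min after hNppA addition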; note: potency is the fitted concentration of half-maximal effect); settings: hNpr1 cells, antagonist mode cGMP read-out; series mostly up to 57.5 µM
# Procedure, shortened: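 Cells expressing receptor plus cGMP biosensor are seeded and incubated overnight at 37C, then loaded with GloSensor reagent (2% final) at room temperature for 2 h. Library compounds go on for 30 min. A pre-read precedes agonist (hNppA, 0.1 nM final) and a 20-min readout.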
# [6] = Natriuretic polypeptide receptor (hNpr1) antagonism - Pilot counterscreen GloSensor control cell line (AID 1347045; calls by dose curve; note: potency is the fitted concentration of half-maximal effect); settings: HEK293 cGMP GloSensor cells, SNP-stimulated luminescence, 20 min; series mostly up to 38.3 µM
# Procedure, shortened: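 Cells were first seeded and incubated overnight at 37C, then loaded with 2% GloSensor substrate for 2 h. Compounds were added for 30 min at room temperature, followed by a baseline read, 50 uM SNP and a final read after 20 min.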
# [7] = biological target: Atrial natriuretic peptide receptor 2 (Homo sapiens) (UniProt P20594); test: Natriuretic polypeptide receptor (hNpr2) antagonism - Pilot subtype selectivity assay (AID 1347050; calls by dose curve; note: potency is the fitted concentration of half-maximal effect); settings: NPR2-expressing cells, cGMP antagonist-mode read-out; series mostly up to 38.3 µM
# Procedure, shortened: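 Read-out: GloSensor luminescence (CCD imager), baseline vs post-stimulation. HEK293 cells expressing hNpr2; compounds pre-incubated 30-50 min at ambient temperature; hNppC 1 nM final, 20 min.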
# Chain of Atrial natriuretic peptide receptor 1 (Homo sapiens) (P16066 whole entry, looked up): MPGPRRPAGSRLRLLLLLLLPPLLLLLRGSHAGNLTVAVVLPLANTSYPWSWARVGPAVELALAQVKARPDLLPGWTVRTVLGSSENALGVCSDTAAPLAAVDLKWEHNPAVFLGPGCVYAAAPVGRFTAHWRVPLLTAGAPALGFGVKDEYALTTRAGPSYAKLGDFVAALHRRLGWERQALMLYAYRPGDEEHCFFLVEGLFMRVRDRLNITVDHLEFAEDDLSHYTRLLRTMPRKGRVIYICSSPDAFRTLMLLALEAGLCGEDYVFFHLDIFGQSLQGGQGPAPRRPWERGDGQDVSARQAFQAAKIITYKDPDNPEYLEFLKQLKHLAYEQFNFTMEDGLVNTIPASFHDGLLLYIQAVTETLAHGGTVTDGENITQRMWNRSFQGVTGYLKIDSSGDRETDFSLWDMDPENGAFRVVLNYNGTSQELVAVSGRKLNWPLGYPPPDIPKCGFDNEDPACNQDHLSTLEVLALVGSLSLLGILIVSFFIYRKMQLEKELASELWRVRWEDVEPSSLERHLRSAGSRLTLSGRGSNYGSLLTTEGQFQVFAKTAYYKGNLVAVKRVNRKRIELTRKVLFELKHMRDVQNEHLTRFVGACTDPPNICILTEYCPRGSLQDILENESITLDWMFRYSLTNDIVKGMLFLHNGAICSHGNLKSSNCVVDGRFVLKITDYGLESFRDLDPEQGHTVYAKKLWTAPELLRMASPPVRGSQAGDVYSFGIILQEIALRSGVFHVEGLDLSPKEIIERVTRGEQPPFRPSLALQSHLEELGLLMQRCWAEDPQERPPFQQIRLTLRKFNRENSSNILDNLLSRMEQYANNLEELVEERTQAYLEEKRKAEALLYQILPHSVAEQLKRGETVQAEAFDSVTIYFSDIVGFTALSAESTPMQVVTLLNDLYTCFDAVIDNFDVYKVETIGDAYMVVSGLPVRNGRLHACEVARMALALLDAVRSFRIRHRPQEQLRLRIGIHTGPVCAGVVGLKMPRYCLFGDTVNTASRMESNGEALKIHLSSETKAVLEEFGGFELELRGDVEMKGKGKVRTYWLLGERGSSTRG
# Chain of Tyrosine-protein phosphatase non-receptor type substrate 1 (Homo sapiens) + Leukocyte surface antigen CD47 (Homo sapiens) (P78324 whole entry, looked up, the tested form may be a part): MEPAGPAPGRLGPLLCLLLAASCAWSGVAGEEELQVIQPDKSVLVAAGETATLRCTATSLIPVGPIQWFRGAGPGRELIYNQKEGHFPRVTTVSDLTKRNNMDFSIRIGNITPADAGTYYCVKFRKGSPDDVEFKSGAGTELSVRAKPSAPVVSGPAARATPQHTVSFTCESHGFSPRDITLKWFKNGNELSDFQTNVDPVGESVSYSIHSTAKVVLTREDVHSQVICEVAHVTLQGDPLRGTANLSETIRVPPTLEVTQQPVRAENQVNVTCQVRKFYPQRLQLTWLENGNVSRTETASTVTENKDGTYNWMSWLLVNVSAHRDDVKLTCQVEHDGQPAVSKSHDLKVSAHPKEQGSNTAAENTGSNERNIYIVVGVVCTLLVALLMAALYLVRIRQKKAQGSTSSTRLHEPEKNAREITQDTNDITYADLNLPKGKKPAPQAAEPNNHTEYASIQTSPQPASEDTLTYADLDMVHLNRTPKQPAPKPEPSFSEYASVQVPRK
# Chain of Tyrosine-protein phosphatase non-receptor type substrate 1 (Homo sapiens) + Leukocyte surface antigen CD47 (Homo sapiens) (Q08722 whole entry, looked up, the tested form may be a part): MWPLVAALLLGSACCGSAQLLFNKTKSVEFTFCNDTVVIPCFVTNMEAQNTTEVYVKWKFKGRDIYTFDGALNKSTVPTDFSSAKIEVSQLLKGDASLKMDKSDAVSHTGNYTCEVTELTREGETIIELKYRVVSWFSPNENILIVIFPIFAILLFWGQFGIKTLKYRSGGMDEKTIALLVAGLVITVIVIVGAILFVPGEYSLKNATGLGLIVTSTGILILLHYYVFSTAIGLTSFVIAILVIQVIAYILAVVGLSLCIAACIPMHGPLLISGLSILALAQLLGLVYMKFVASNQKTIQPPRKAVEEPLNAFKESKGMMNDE
# Chain of Atrial natriuretic peptide receptor 2 (Homo sapiens) (P20594 whole entry, looked up): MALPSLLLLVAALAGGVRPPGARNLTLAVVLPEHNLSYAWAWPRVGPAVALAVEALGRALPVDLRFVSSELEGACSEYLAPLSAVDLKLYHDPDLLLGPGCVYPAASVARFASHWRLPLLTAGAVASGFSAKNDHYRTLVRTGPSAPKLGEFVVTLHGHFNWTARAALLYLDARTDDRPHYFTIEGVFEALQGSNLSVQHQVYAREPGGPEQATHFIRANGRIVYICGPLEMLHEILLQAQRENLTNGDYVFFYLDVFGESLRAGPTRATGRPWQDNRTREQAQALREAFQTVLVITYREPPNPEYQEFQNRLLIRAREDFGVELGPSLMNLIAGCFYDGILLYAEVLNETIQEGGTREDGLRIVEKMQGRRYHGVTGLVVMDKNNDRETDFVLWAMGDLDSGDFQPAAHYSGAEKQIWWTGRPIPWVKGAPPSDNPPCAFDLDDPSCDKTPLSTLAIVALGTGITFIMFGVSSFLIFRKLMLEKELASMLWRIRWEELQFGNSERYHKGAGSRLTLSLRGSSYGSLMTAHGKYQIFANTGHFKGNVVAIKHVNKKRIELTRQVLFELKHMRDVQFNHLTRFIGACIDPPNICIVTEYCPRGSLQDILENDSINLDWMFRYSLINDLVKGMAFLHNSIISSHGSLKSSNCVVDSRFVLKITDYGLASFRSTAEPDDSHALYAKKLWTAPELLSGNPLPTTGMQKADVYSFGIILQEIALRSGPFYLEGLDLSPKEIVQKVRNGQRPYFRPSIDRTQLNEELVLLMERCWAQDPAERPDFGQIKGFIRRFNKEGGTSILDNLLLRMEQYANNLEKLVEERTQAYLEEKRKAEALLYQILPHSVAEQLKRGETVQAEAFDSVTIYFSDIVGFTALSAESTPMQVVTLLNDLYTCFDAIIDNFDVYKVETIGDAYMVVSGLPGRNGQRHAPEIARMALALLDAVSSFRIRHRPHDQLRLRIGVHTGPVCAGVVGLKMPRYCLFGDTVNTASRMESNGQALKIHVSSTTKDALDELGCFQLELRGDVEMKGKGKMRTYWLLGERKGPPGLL
compound,measurement,setting,value
CC[C@H]1OC(=O)[C@H](C)[C@@H](O[C@H]2C[C@@](C)(OC)[C@@H](O)[C@H](C)O2)[C@H](C)[C@@H](O[C@@H]2O[C@H](C)C[C@H](N(C)C)[C@H]2O)[C@](C)(O)C[C@@H](C)C(=O)[C@H](C)[C@@H](O)[C@]1(C)O,Potency,[1],inactive
O=[N+]([O-])c1ccc(CNc2nc(NCc3cccc(C(F)(F)F)c3)nc3nc[nH]c23)cc1,Potency,[2],inactive
same,Potency,[1],inactive
same,Potency,[3],inactive
same,Potency,[4],inactive
Nc1ncnc2c1c(I)cn2[C@@H]1C[C@H](N)[C@@H](O)[C@H]1O,Potency,[2],14.6 µM (active)
same,Potency,[5],inactive
CN1[C@@H]2CC[C@H]1CC(OC(c1ccccc1)c1ccccc1)C2 (stereo not given in full),Potency,[2],inactive
same,Potency,[1],inactive
CC(=O)c1ccc(OCC(=O)N2CCCCC2)cc1,Potency,[2],inactive
same,Potency,[1],inactive
same,Potency,[3],inactive
CC[C@H]1OC(=O)[C@H](C)C(=O)[C@H](C)[C@@H](O[C@@H]2O[C@H](C)C[C@H](N(C)C)[C@H]2O)[C@](C)(OC)C[C@@H](C)C(=O)[C@H](C)[C@H]2N(CCCCn3cnc(-c4cccnc4)c3)C(=O)O[C@]12C,Potency,[1],inactive
N=c1ccn2c(n1)O[C@H]1[C@H](O)[C@@H](CO)O[C@H]12,Potency,[1],inactive
same,Potency,[6],inactive
same,Potency,[7],inactive
same,Potency,[3],inactive
same,Potency,[4],inactive
O=C(/C=C/c1ccccc1)NCCO,Potency,[1],inactive
same,Potency,[3],inactive
CC(C(=O)O)c1ccc(C(=O)c2ccccc2)s1 (stereo not given),Potency,[1],inactive
same,Potency,[3],inactive
S=c1[nH]c2ccccc2s1,Potency,[1],inactive
same,Potency,[3],inactive
O=C(O)/C=C/C(O)c1ccc(Cl)cc1 (stereo not given),Potency,[1],inactive
same,Potency,[6],inactive
same,Potency,[7],inactive
C#CC1(O)CC[C@H]2[C@@H]3CCC4=CCCC[C@@H]4[C@H]3CC[C@@]21C (stereo not given in full),Potency,[1],inactive
same,Potency,[3],inactive
O=C(OCc1ccccc1)c1ccccc1,Potency,[1],inactive
same,Potency,[3],inactive
Nc1ccc(O)c([N+](=O)[O-])c1,Potency,[1],inactive
same,Potency,[3],inactive
CC1(C)S[C@@H]2[C@H](NC(=O)[C@H](N)c3ccc(O)cc3)C(=O)N2[C@H]1C(=O)O,Potency,[1],inactive
Cc1ccc(O)c(-n2nc3ccccc3n2)c1,Potency,[1],inactive
C[S+](CC[C@H](N)C(=O)O)C[C@H]1O[C@@H](n2cnc3c(N)ncnc32)[C@H](O)[C@@H]1O (stereo not given in full),Potency,[1],inactive
O=C(O)c1cc(O)c(O)c(O)c1,Potency,[1],inactive
same,Potency,[3],inactive
Nc1ccc([N+](=O)[O-])cc1O,Potency,[1],inactive
same,Potency,[3],inactive
O=C(O)Cc1ccc(-c2ccccc2)cc1,Potency,[1],inactive
same,Potency,[3],inactive
CN(C)CCn1nnnc1SCC1=C(C(=O)O)N2C(=O)[C@@H](NC(=O)Cc3csc(N)n3)[C@H]2SC1,Potency,[1],inactive
same,Potency,[3],inactive
c1ccc2sc(SSc3nc4ccccc4s3)nc2c1,Potency,[1],inactive
same,Potency,[3],inactive
CC(C(=O)O)c1ccc(C(=O)c2cccs2)cc1 (stereo not given),Potency,[1],inactive
same,Potency,[3],inactive
CC(C)Cc1ccc([C@H](C)C(=O)O)cc1,Potency,[1],inactive
same,Potency,[6],inactive
same,Potency,[7],inactive
same,Potency,[3],inactive
same,Potency,[4],inactive
CC(N)C(=O)OC(C)(C)Cc1ccc(Cl)cc1 (stereo not given),Potency,[1],inactive
same,Potency,[6],inactive
same,Potency,[5],inactive
same,Potency,[7],inactive
same,Potency,[3],inactive
same,Potency,[4],inactive
Nc1ccc(O)c(C(=O)O)c1,Potency,[1],inactive
same,Potency,[3],inactive
O=C(O)[C@H](CC(=O)N1C[C@H]2CCCC[C@H]2C1)Cc1ccccc1,Potency,[1],inactive
C#C[C@]1(O)CC[C@H]2[C@@H]3CCc4cc(O)ccc4[C@H]3CC[C@@]21C,Potency,[1],6.51 µM (active)
same,Potency,[3],inactive
C[N+](C)(C)CCOP(=O)(O)OP(=O)([O-])OC[C@H]1O[C@@H](n2ccc(N)nc2=O)[C@H](O)[C@@H]1O,Potency,[1],inactive
same,Potency,[6],inactive
same,Potency,[5],inactive
same,Potency,[7],inactive
same,Potency,[3],inactive
same,Potency,[4],inactive
COc1cccc2c1C(=O)c1c(O)c3c(c(O)c1C2=O)C[C@@](O)(C(=O)CO)C[C@@H]3O[C@H]1C[C@H](N)[C@H](O[C@@H]2CCCCO2)[C@H](C)O1,Potency,[1],inactive
CCC1C(=O)OCC1Cc1cncn1C (stereo not given),Potency,[1],inactive
same,Potency,[6],inactive
same,Potency,[5],inactive
same,Potency,[7],inactive
same,Potency,[3],inactive
same,Potency,[4],inactive
C=CC(N)CCC(=O)O (stereo not given),Potency,[1],inactive
same,Potency,[6],inactive
same,Potency,[5],inactive
same,Potency,[7],inactive
same,Potency,[3],inactive
same,Potency,[4],inactive
CCN1/C(=C/C(C)=O)Sc2ccc(OC)cc21,Potency,[1],inactive
same,Potency,[6],inactive
same,Potency,[7],inactive
same,Potency,[3],inactive
same,Potency,[4],inactive
CO[C@H]1C[C@@H]2CC[C@@H](C)[C@@](O)(O2)C(=O)C(=O)N2CCCC[C@H]2C(=O)O[C@H]([C@H](C)C[C@@H]2CC[C@@H](O)[C@H](OC)C2)CC(=O)[C@H](C)C=C(C)[C@@H](O)[C@@H](OC)C(=O)[C@H](C)C[C@H](C)/C=C/C=CC=C1C,Potency,[1],inactive
COc1ccc(/C=C/C(=O)Nc2ccccc2C(=O)O)cc1OC,Potency,[1],inactive
same,Potency,[6],1.85 µM (active)
same,Potency,[5],9.53 µM (active)
same,Potency,[7],3.69 µM (active)
same,Potency,[3],inactive
same,Potency,[4],inactive
